Here are results for 25 compounds from PubChem BioAssay (Tox21).

Several values for one entry are separate records, joined by “and”; a condition that tells them apart may be missing. Identical values can stand only once. The source holds several records for some structures; these can differ, active in one and inactive in another. Activity calls are given as the source filed them. Unless noted, calls come from the whole dose curve; as a rule, active = well fitted curve in the direction sought with a large enough effect in the repeat runs; inconclusive = weak or mixed curves; inactive = no such curve, though single readings can be large; an effect the other way counts as inactive or inconclusive.

The nature of experiment [1]: qHTS assay to identify small molecule antagonists of the thyroid receptor (TR) signaling pathway - cell viability counter screen (AID 743064). Note: nearly all actives have a fitted effect of over 50% in size. Note: potency is the fitted concentration of half-maximal effect. In outline: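 GH3.TRE-Luc rat pituitary cells carrying a TRE-luciferase reporter were treated with compound plus 1 nM T3 (final) for 23.5 h at 37 °C. Viability was then read in the same wells by CellTiter-Fluor fluorescence after a further 30 min.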

Experiment [2] is described as follows: qHTS assay to identify small molecule antagonists of the thyroid receptor (TR) signaling pathway (AID 743065). Note: nearly all actives have a fitted effect of over 55% in size. Note: potency is the fitted concentration of half-maximal effect. In outline:
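GH3.TRE-Luc rat pituitary cells (two TREs driving luciferase) were dosed with compound, then stimulated with 1 nM T3 (final) for 23.5 h at 37 C. ONE-Glo luminescence was the read-out, with CellTiter-Fluor fluorescence as the cytotoxicity counter-screen.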
A general note: qHTS replaces the single test concentration by a dilution series.

Experiment [3] deals with thyroid hormone receptor (rat, GH3 cells). The experiment in a line: qHTS assay to identify small molecule agonists of the thyroid receptor (TR) signaling pathway (AID 743066; calls by dose curve; note: potency is the fitted concentration of half-maximal effect).
In experiment [4] the target is Estrogen receptor (Homo sapiens) (UniProt P03372). Description: qHTS assay to identify small molecule antagonists of the estrogen receptor alpha (ER-alpha) signaling pathway (AID 743069; active = well fitted curve in the direction sought with a large enough effect in the signal ratio in the repeat runs, not every such curve was filed as active; inconclusive = weak or mixed curves, or effect the other way; inactive = no such curve, though single readings can be large or run the other way; the % refers to the signal ratio). The method, boiled down:
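Reporter cells (ER-alpha-bla, HEK293 background) are conditioned overnight in stripped-serum medium (2% charcoal-stripped FBS). Compound and 17beta-estradiol exposure runs 18 hr at 37C, 5% CO2.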

Experiment [5] can be described thus: qHTS assay to identify small molecule antagonists of the estrogen receptor alpha (ER-alpha) signaling pathway - cell viability counter screen (AID 743074; calls by dose curve;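 note: HEK293 cells carrying ER-alpha-UAS-bla reporter stimulated with 17beta-estradiol; nearly all actives have a fitted effect of over 45% in size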; note: potency is the fitted concentration of half-maximal effect).
The target of experiment [6] is Estrogen receptor (Homo sapiens) (UniProt P03372). The experiment in a line: qHTS assay to identify small molecule agonists of the estrogen receptor alpha (ER-alpha) signaling pathway (AID 743075; calls by dose curve;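 note: HEK293 GripTite cells with ER-alpha and UAS-driven beta-lactamase reporter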; note: potency is the fitted concentration of half-maximal effect).
Chain of Estrogen receptor (Homo sapiens) (P03372 whole entry, looked up): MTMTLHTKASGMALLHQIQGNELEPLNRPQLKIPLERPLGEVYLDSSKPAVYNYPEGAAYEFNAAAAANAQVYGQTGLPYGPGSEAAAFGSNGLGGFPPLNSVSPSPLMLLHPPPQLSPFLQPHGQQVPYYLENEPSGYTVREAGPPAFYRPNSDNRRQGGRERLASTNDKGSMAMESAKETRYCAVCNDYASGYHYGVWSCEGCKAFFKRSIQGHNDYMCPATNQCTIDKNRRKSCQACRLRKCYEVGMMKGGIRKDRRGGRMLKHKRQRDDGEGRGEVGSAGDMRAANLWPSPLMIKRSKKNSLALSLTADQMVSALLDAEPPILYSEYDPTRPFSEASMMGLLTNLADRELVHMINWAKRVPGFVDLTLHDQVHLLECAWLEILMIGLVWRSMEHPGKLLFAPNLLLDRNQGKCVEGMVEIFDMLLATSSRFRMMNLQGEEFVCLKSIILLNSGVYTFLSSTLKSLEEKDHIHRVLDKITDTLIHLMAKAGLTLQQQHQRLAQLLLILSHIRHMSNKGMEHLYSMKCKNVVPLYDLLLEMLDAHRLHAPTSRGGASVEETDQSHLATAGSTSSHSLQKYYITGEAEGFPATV
Experiment [7] in a line: qHTS assay to identify small molecule antagonists of the estrogen receptor alpha (ER-alpha) signaling pathway using the BG1 cell line (AID 743080; calls by dose curve;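 note: BG1 cells stimulated with 17beta-estradiol alongside compound; series mostly up to about 70 µM; nearly all actives have a fitted effect of over 25% in size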). The method, boiled down:
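Seeding, 24 h rest, compound transfer from DMSO, 17beta-estradiol addition, 21.5 h incubation, CellTiter-Fluor (30 min, 37 C), then ONE-Glo (30 min, room temperature): this sequence was run on BG1-Luc-4E2 reporter cells.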

Experiment [8] in a line: qHTS assay to identify small molecule antagonists of the estrogen receptor alpha (ER-alpha) signaling pathway using the BG1 cell line - cell viability counter screen (AID 743081).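 Note: compound given together with 17beta-estradiol as the ER stimulus; series mostly up to about 70 µM; nearly all actives have a fitted effect of over 45% in size.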
In another experiment the target is Aromatase (Homo sapiens) (UniProt P11511). Description: qHTS assay to identify aromatase inhibitors (AID 743083). Note: nearly all actives have a fitted effect of over 55% in size. Note: potency is the fitted concentration of half-maximal effect.
Chain of Aromatase (Homo sapiens) (P11511 whole entry, looked up): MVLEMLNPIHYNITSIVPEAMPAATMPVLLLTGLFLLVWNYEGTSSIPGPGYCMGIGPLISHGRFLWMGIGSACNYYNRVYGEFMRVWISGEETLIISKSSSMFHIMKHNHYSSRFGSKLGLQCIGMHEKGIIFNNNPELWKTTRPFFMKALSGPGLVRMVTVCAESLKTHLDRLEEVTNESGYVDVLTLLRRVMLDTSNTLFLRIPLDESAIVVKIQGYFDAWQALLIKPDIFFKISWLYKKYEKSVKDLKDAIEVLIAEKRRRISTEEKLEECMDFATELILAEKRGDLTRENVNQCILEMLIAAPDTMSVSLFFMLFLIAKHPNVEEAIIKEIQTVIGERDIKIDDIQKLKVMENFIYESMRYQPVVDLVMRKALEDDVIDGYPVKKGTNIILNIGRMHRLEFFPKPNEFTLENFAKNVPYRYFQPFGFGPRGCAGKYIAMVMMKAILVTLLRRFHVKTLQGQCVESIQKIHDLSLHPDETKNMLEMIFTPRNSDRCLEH
The target of experiment [9] is Estrogen receptor (Homo sapiens) (UniProt P03372). The experiment in a line: qHTS assay to identify small molecule agonists of the estrogen receptor alpha (ER-alpha) signaling pathway using the BG1 cell line (AID 743079). Note: nearly all actives have a fitted effect of over 20% in size. Note: potency is the fitted concentration of half-maximal effect.

Regarding `CCOP(=S)(OCC)SCSc1cc(Cl)ccc1Cl`, the Potency entry in experiment [1], in experiment [2], in experiment [3], in experiment [4], in experiment [5] and in experiment [6] was “inactive” each time. Moreover, the Potency entry (in experiment [7]; in [8]; with Aromatase (Homo sapiens)) was “inactive” throughout.
As to `COc1cc(CC(C)N)c(OC)cc1Br` (stereo not given), the Potency in experiment [1] is 35.5 µM (active) and 23.7 µM (active); in experiment [2], 35.5 µM (active) and 23.7 µM (active). In addition, the Potency entry in experiment [3], in experiment [4], in experiment [5], in experiment [6], in experiment [9] and in [8] was “inactive” each time. The Potency result with Aromatase (Homo sapiens) was “inactive”.
On to `CCCCC#N`, for which the Potency result in [1], in experiment [2], in experiment [3], in [4], in experiment [5] and in [6] was “inactive” each time. Also, the Potency entry (in [9]; in [8]; in the experiment with Aromatase (Homo sapiens)) was “inactive” in each case.
As to `O=C([O-])c1ccccn1.O=C([O-])c1ccccn1.O=C([O-])c1ccccn1.[Cr+3]`, the Potency result in experiment [1], in experiment [2], in [3], in [4], in experiment [5] and in [6] was “inactive” each time. The Potency entry (in experiment [9]; in [8]; in the experiment with Aromatase (Homo sapiens)) was “inactive” each time.
For `Clc1ccc2ccccc2c1`, the Potency entry in experiment [1], in experiment [2], in experiment [3], in [4], in experiment [5] and in experiment [6] was “inactive” in each case. For the same compound, the Potency entry (in experiment [7]; in experiment [8]; with Aromatase (Homo sapiens)) was “inactive” in each case.
On to `CC(C)(C)N(NC(=O)c1ccc(Cl)cc1)C(=O)c1ccccc1`, for which, in experiment [1], the Potency is 3.42 µM (active). For the same compound, the Potency entry in experiment [2], in [3], in experiment [4], in [5], in [6] and in experiment [7] was “inactive” in each case. The Potency result in the experiment with Aromatase (Homo sapiens) was “inactive”.
`CCOP(=O)(O)C(N)=O`: the Potency result in [1], in [2], in experiment [3], in experiment [4], in experiment [5] and in [6] was “inactive” in each case. Moreover, the Potency result (in experiment [9]; in experiment [8]; with Aromatase (Homo sapiens)) was “inactive” in each case.
Turning to `CN(C)c1ccc(N=O)cc1`, the Potency is 3.87 µM (active) and 9.69 µM (active) in [1]; 5.46 µM (active) and 12.2 µM (active) in experiment [2]; 13.7 µM (active) in experiment [3]; 12.2 µM (active) in [9]; 9.72 µM (active) and 21.7 µM (active) with Aromatase (Homo sapiens). For the same compound, the Potency entry in experiment [5] and in experiment [6] was “inactive” each time.
As to `CCOP(=S)(OCC)Oc1ccc(S(C)=O)cc1` (stereo not given), the Potency result in experiment [1], in experiment [2], in experiment [3], in experiment [5], in experiment [6] and in [9] was “inactive” in each case. In addition, the Potency entry (in experiment [7]; in experiment [8]; with Aromatase (Homo sapiens)) was “inactive” in each case.
For `CCCCCCCCCCCC[N+](C)(C)CCOc1ccccc1`, the Potency is 13.3 µM (active) and 9.69 µM (active) in experiment [1]; 10.6 µM (active) and 9.69 µM (active) in experiment [2]; 19 µM (active) and 17.4 µM (active) in experiment [5]; 21.1 µM (active) and 19.3 µM (active) in the experiment with Aromatase (Homo sapiens). Further, the Potency result in [3], in experiment [6] and in [8] was “inactive” throughout.
As for `Cc1nc2ccccc2c(=O)n1-c1ccccc1Cl`, the Potency in experiment [1] is 30 µM (active); in [9] it was 33.6 µM (active). For the same compound, the Potency result (in experiment [2]; in experiment [3]; in experiment [4]; in experiment [6]; with Aromatase (Homo sapiens)) was “inactive” throughout.
As to `CC(C)c1ccc(NC(=O)N(C)C)cc1`, the Potency entry in [1], in experiment [2], in experiment [3], in experiment [4], in [5] and in experiment [6] was “inactive” in each case. The Potency entry (in [8]; in the experiment with Aromatase (Homo sapiens)) was “inactive” each time.
With `N#CC1(N=NC2(C#N)CCCCC2)CCCCC1`, the Potency entry (in [1]; in experiment [2]; in experiment [3]; in [5]; in experiment [8]; with Aromatase (Homo sapiens)) was “inactive” each time.
For `O=C(Cl)OCCOCCOC(=O)Cl`, the Potency entry in experiment [1], in experiment [2], in experiment [4], in experiment [6], in experiment [9] and in [8] was “inactive” throughout. Also, the Potency result with Aromatase (Homo sapiens) is “inactive”. Further, the Potency in experiment [3] is 27.3 µM (active).
Consider `OC[P+](CO)(CO)CO`, for which the Potency entry in experiment [1], in experiment [2], in [3], in experiment [5], in experiment [7] and in [8] was “inactive” in each case. Also, the Potency result with Aromatase (Homo sapiens) was “inactive”.
`Nc1ccccc1C(=O)OCCc1ccccc1`: the Potency result in [1], in experiment [2], in [3], in [5] and in [8] was “inactive” in each case.
`COC1CC(=C(c2cccs2)c2cccs2)C[N+](C)(C)C1` (stereo not given): the Potency entry in experiment [1], in [2], in experiment [3], in [4], in experiment [5] and in experiment [6] was “inactive” throughout. In addition, the Potency entry (in [8]; with Aromatase (Homo sapiens)) was “inactive” throughout.
In the case of `CC(C)(C)OOC(C)(C)CCC(C)(C)OOC(C)(C)C`, the Potency entry in [1], in experiment [2], in experiment [3], in [5] and in experiment [8] was “inactive” throughout.
Consider `CC(C)OC(=O)Cc1ccccc1`, for which the Potency entry in experiment [1], in experiment [2], in [3], in experiment [4], in experiment [5] and in experiment [6] was “inactive” throughout. The Potency result (in [9]; in experiment [8]; with Aromatase (Homo sapiens)) was “inactive” throughout.
On to `COP(=O)(OC)OC(Br)C(Cl)(Cl)Br` (stereo not given), for which the Potency in experiment [1] is 54.5 µM (active) and 61.1 µM (active); in [2], 54.5 µM (active) and 48.6 µM (active); in experiment [6], 61.7 µM [inconclusive] (active) and inactive; with Aromatase (Homo sapiens), 61.2 µM (active) and 61.1 µM (active). The Potency entry in [3], in experiment [5], in experiment [9] and in experiment [8] was “inactive” in each case.
Turning to `OCC1CO1` (stereo not given), the Potency result in experiment [1], in [2], in [3], in experiment [5], in experiment [6] and in [9] was “inactive” in each case. The Potency entry (in experiment [8]; with Aromatase (Homo sapiens)) was “inactive” throughout.
`O=CC=O`: the Potency result in experiment [1], in experiment [2], in experiment [3], in experiment [4], in [5] and in experiment [6] was “inactive” each time. In addition, the Potency entry (in experiment [8]; with Aromatase (Homo sapiens)) was “inactive” each time. In addition, in experiment [9], the Potency entry is “inactive and 28.1 µM (active)”.
Take `Nc1c(Br)cc(Br)c2c1C(=O)c1ccccc1C2=O`: the Potency entry in experiment [1], in experiment [2], in experiment [3], in experiment [4], in experiment [5] and in experiment [6] was “inactive” each time. Further, the Potency result (in [9]; in [8]; in the experiment with Aromatase (Homo sapiens)) was “inactive” throughout.
In the case of `CCCCC(CC)COC(=O)c1c(Br)c(Br)c(Br)c(Br)c1C(=O)OCC(CC)CCCC` (stereo not given), the Potency entry in experiment [1], in experiment [2], in [3], in experiment [4], in [6] and in experiment [9] was “inactive” each time. In addition, the Potency entry (in [7]; in experiment [8]; with Aromatase (Homo sapiens)) was “inactive” each time.
`CC[N+]1(CCOC(=O)C(O)(c2ccccc2)c2ccccc2)CCCCC1`: the Potency result in experiment [1], in [2], in experiment [3], in experiment [4], in experiment [5] and in experiment [7] was “inactive” each time. The Potency entry (in [8]; in the experiment with Aromatase (Homo sapiens)) was “inactive” in each case. The Potency in experiment [9] is 8.41 µM (active).
